# Potency and affinity values are given separately. A number with no mark means an inactive call. The rule behind the calls is not given here.
# Test: dose response, counter-screen, biochemical, fluorescence, single-stranded RNase substrate (AID 588502)
# Conditions: oligo substrate without MazF, fluorescence increase, 5 h
smiles,measurement,value
CC1CCC(=NNS(=O)(=O)c2ccc([N+](=O)[O-])cc2)CC1 (stereo unspecified),EC50,> 99 µM

# Reference: PubChem BioAssay AID588502 (Sanford-Burnham Center for Chemical Genomics, 2011)
